# Screens deposited in PubChem BioAssay by The Scripps Research Institute Molecular Screening Center.
# An excerpt weighted towards active compounds, which were near 3.2% of everything screened.
# rCAG RNA binder = molecules binding r(CAG) RNA repeats; AID 651821; inhibition, % at 3 µM; actives 1.3% (n = 370,000); r(CAG) RNA repeat, TO-PRO-1 dye displacement fluorescence;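 active = inhibition above the plate cutoff, the mean of all test compounds on that plate plus 3 SD, cut at about 35% in these data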;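 also: 0% = DMSO alone and 100% = 100 µM mitoxantrone as full dye displacement; higher means more dye released from RNA so lower well fluorescence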
# HGIII-sPLA2 inh = Inhibits HGIII-sPLA2 liposome hydrolysis, primary screen. actives 0.56% (n = 370,000). QFRET BODIPY PC-A2 liposome hydrolysis, fluorescence. Q9NZ20. inhibition, % at 12.2 µM;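 active = inhibition above mean plus 3 SD of compounds lying within the high and low control bounds, cut at about 19% in these data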;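 also: 0% = median of test compound wells and 100% = no enzyme DMSO wells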
# Target sequence (Q9NZ20 whole entry, looked up): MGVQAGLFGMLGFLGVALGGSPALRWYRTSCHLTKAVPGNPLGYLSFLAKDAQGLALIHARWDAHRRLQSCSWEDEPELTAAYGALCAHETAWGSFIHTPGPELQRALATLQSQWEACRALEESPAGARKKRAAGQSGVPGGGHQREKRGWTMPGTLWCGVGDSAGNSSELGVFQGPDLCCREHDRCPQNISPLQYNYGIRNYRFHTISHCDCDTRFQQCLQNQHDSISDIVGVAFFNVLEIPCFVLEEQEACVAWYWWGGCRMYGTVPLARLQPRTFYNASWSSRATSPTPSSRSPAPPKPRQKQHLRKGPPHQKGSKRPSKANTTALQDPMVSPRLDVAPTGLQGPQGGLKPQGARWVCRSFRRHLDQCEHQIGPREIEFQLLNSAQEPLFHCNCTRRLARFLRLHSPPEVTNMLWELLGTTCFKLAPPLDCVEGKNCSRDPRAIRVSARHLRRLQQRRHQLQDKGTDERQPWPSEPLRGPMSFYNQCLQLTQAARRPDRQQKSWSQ
# bovine MsrA act = activators of bovine methionine sulfoxide reductase A | purified bovine MsrA, absorbance read-out | activation, % at 10.6 µM | actives 0.3% (n = 360,000); in the data active = activation above about 7.5%;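 also: 0% = vehicle and 100% = reference activator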
# MsrA inh = inhibits bovine methionine sulfoxide reductase A; inhibition, % at 15.5 µM; purified bovine MsrA, absorbance read-out; actives 0.75% (n = 360,000); in the data active = inhibition above about 4.5%;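 also: 0% = vehicle wells with enzyme and 100% = reference inhibitor wells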
# PG9 binder = small molecules binding HIV-1 gp120 antibody PG9; TR-FRET gp120-PG9 antibody binding; inhibition, % at 6.7 µM; actives 0.43% (n = 360,000); AID 624416; in the data active = inhibition above about 8.5%
# rCAG binder conf = r(CAG) RNA repeat binding, confirmation. shares compounds with rCAG RNA binder. TO-PRO-1 dye displacement fluorescence. inhibition, % at 3 µM. actives 70% (n = 4,300). AID 652065;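 active = inhibition above a per-plate cutoff, the mean inhibition of sample wells plus 3 SD, cut at about 35% in these data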;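 also: loss of TO-PRO-1 fluorescence as compound displaces dye from 1x1 AA loop RNA; 0% = DMSO only wells and 100% = 100 µM mitoxantrone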
# dCAG dye counter = DNA CAG dye complex inhibition counter-screen; AID 652068; shares compounds with rCAG RNA binder; inhibition, % at 3 µM; d(CAG) DNA oligo TO-PRO-1 dye displacement, fluorescence; actives 94% (n = 4,300);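 active = inhibition above its plate's cutoff, the mean test-well inhibition plus 3 SD, cut at about 4.8% in these data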;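 also: 0% = DNA dye mix with DMSO and 100% = 100 µM mitoxantrone; hits displace the dye from DNA and so lower well fluorescence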
# dCAG dye DR = counter-screen for rCAG binders: inhibitors of DNA CAG TO-PRO-1 complex. shares compounds with rCAG RNA binder. DNA CAG/GTC duplex TO-PRO-1 dye displacement fluorescence. IC50, µM. actives 20% (n = 250); in the data active = IC50 below about 10 µM
# Numbers without * were called inactive; i = inactive; x = no result shown.
SMILES,rCAG RNA binder,HGIII-sPLA2 inh,bovine MsrA act,MsrA inh,PG9 binder,rCAG binder conf,dCAG dye counter,others
Cc1cc2nc(-c3ccc(F)cc3)c(Cc3cccc(Cl)c3)n2c(C)c1Br,61*,-17,-15,1,-3,29,8.4*,
CC1=NN(c2nc(-c3ccc(C)cc3)cs2)C(=O)C1N=Nc1cccc(O)c1 (stereo not given),37*,8,-7,1,1,49*,22*,
COc1ccc2c(c1)CN1C(=O)N(Cc3ccc(F)cc3)S(=O)(=O)CC21 (stereo not given),3,3,x,x,x,x,x,
O=C(O)c1ccc(-n2c(O)c(C=C3N=c4ccccc4=N3)sc2=S)cc1,80*,-6,-5,1,-2,62*,24*,
O=C1S/C(=C\c2ccc(O)c([N+](=O)[O-])c2)C(=O)N1c1ccccc1Cl,48*,-45,4,2,1,44*,11*,
O=C(Nc1cc(S(=O)(=O)Nc2ccccc2F)ccc1Cl)c1ccc(F)cc1F,47*,-5,-3,0,3,42*,13*,
Cc1ccc(-n2c(O)c(/C=N/Nc3ccc(S(=O)(=O)N4CCOCC4)cc3[N+](=O)[O-])c3ccccc3c2=O)c(C)c1,66*,3,-7,4,-4,88*,71*,
CCc1ccc([C@@H]2CC=C(C(=O)O)[C@H](c3ccc(C)cc3)N2S(=O)(=O)c2ccc(C)cc2)cc1,79*,-39,-3,0,0,82*,50*,
COc1cn(-c2ccccc2)nc1C(=O)OCC(=O)Nc1ccc(C)c(C)c1,-1,3,-6,1,4,x,x,
O=C1/C(=C\c2cccc(O)c2O)SC(=S)N1Cc1ccccc1,37*,-8,4,2,-2,83*,53*,
CCOC(=O)c1c(C)n(S(=O)(=O)c2ccc(C)cc2)c2ccc(O)c(C(=O)O)c12,66*,-44,4,-1,2,64*,27*,
S=c1[nH]nc(-c2cc(-c3ccccc3)n[nH]2)n1/N=C/c1cccs1,35*,5,-1,-1,1,39*,10*,
O=C(c1cc(S(=O)(=O)N2CCCCC2)ccc1F)N1CCCCC1,x,x,-7,x,x,x,x,
CC(C)OC(=O)CSc1nc2cc3c(cc2cc1C#N)OCO3,0,-2,-8,0,-2,x,x,
O=c1[nH]c(=O)n(C2OC(CO)C(O)C(O)C2O)cc1F (stereo not given),0,-1,x,0,-2,x,x,
O=C1/C(=C\c2ccc(O)c(O)c2)SC(=S)N1Cc1ccccc1,64*,14,6,0,0,69*,38*,
C=CCN1[C@H](Cc2ccccc2)COc2cc(N3CCSCC3)ccc2S1(=O)=O,4,-1,x,x,x,x,x,
C=CC(=O)NC1CCCCN(C(C)C)C1=O (stereo not given),9,4,x,x,x,x,x,
CCOc1ccc(Nc2nc(Cc3nnc(SCC(=O)O)o3)cs2)cc1,46*,-14,-8,1,-3,29,9.0*,
Cc1ccc(C(=O)O)cc1NC(=O)CCc1c(C)noc1C,2,-4,-6,0,1,x,x,
O=[N+]([O-])c1ccc2nc(NS(=O)(=O)c3ccccc3[N+](=O)[O-])sc2c1,41*,-18,-6,3,-1,39*,12*,
CNc1ccc(Br)cc(C(=O)/C=C/c2cccc(Cl)c2Cl)c1=O,48*,-2,-2,2,1,50*,23*,
CC1CC(C)CN(C(=O)c2cccc(S(=O)(=O)Nc3cc(C(F)(F)F)ccc3Cl)c2)C1 (stereo not given),71*,-58,-1,-1,-1,66*,27*,
C=CCN(CC#CC1=CCCCC1)Cc1ccccc1,-1,10,x,x,x,x,x,
O=C(O)C1CCc2nc(NCc3ccccc3)nc(NCc3ccccc3)c2C1 (stereo not given),2,10,1,1,2,x,x,
SMILES,rCAG RNA binder,HGIII-sPLA2 inh,bovine MsrA act,MsrA inh,PG9 binder,rCAG binder conf,dCAG dye counter,others
O=C(OC12CCCN(C1)/C(=C/c1ccccc1)C2)c1ccccc1 (stereo not given),3,4,x,x,x,x,x,
N#CCC[C@@H]1CC[C@]2(CCCN(C(=O)c3ccno3)C2)O1,0,3,x,x,x,x,x,
S=C(Nc1cccc(Cl)c1)OCCN1CCCC12CCC(c1ccccc1)CC2 (stereo not given),x,-5,x,x,x,x,x,
Cc1ccc(Cn2nnc3c2-c2ccccc2S(=O)(=O)N(C)C3)cc1,2,10,x,x,x,x,x,
Cc1ccc(S(=O)(=O)NNC(=O)c2sc(NS(=O)(=O)c3ccccc3)nc2C)cc1,22,-7,-2,2,0,x,x,
COc1ccccc1-c1cnc(C(O)c2cccc(F)c2)[nH]1 (stereo not given),2,-6,-4,-1,0,x,x,
CCn1c(-c2ccc3ncccc3c2)n[nH]c1=S,0,7,-1,1,-1,x,x,
Cc1ccc(S(=O)(=O)N2[C@@H](c3cccc(C)c3)C(C(=O)O)=C[C@H]2C(C)(C)C)cc1,28,-7,-5,-1,2,x,x,
Oc1cccc(C=NNc2ccccn2)c1,4,-5,-2,1,-3,x,x,
CN(C)c1nc(C#N)nc(N2CCOCC2)n1,1,-1,-5,0,0,x,x,
O=C(O)CSC(C(=O)Nc1ccc(C(F)(F)F)cc1)c1ccccc1 (stereo not given),6,1,3,-1,-2,x,x,
CCN(CC)CCOC(=O)/C=C/c1ccccc1,-2,10,-2,1,-3,x,x,
CCOC(=O)c1cc(C#N)c(SCC(=O)Nc2ccc(C(C)=O)cc2)[nH]c1=O,43*,-15,-1,2,-1,44*,10*,
O=C(NCCc1ccccc1F)c1cccc2cccnc12,3,12,-1,1,1,x,x,
COC(=O)[C@]12C[C@H](CC(=O)NCCCN3CCCC3=O)C(=O)N(Cc3ccco3)C1=C[C@H](C(C)C)O[C@@H]2C1CC1,-1,1,x,x,x,x,x,
CCCCC[C@@H]1C=C(C(=O)O)[C@H](c2cccc(C)c2)N1S(=O)(=O)c1ccc(C)cc1,67*,-32,-4,1,-2,50*,16*,
CC(=O)CSc1nsc(SCC(C)=O)c1C#N,35*,-2,-7,1,-2,38*,18*,
O=C(NCCc1c[nH]c2ccccc12)OCc1cn(-c2ccc(Cl)cc2)nn1,8,-83,x,x,x,x,x,
COc1cccc(NC(=O)Nc2nc(SC)ns2)c1,44*,-7,-10,0,-2,9,9.4*,
O=C(Nc1scc(-c2ccccc2)c1C(=O)O)c1ccccc1F,20,-11,0,1,1,x,x,
